# High-throughput results from PubChem.
# VDR inh – blocks the human vitamin D receptor; P11473; VDR-SRC2-3 peptide fluorescence polarization, 2 h; Potency, µM, inactives show max response, negative = inhibition, hits mostly inhibitors; 400,000 tested, 0.93% active; AID 504847; note: potency is the fitted concentration of half-maximal effect; % is set by controls: 0 for no effect and ±100 for the full control effect
# Target sequence (P11473 whole entry, looked up): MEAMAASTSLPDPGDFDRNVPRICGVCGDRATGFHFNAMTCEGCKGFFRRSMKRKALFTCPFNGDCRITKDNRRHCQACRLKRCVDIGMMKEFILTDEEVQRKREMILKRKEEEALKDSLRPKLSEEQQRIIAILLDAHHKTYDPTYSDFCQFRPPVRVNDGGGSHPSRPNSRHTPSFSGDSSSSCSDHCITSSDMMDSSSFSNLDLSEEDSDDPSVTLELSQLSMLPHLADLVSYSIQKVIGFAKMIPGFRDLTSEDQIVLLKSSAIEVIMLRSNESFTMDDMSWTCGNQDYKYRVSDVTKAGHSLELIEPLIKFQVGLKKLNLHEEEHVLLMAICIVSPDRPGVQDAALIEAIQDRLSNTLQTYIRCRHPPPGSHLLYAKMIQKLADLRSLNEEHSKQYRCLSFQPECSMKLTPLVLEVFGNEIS
#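 Fluorescence polarization assay measuring small-molecule disruption of VDR binding to the coregulator peptide SRC2-3. Compounds were pin-transferred (23 nl) into the reagent mix and incubated 2 h at room temperature before reading.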
# JMJD2E inh – JMJD2E (human) inhibition | B2RXH2 | JMJD2E catalytic domain, FDH-coupled NADH fluorescence (FDH is formaldehyde dehydrogenase) | Potency, µM (titrated, usually from 57.1 µM), for inactives: at the highest dose activity change, negative = inhibition, actives largely listed as inhibitors | 230,000 tested, 1.6% active | AID 2147; active = well fitted inhibition curve with a large enough effect, not every such curve was filed as active; inconclusive = small, poorly fitted or top-dose-only effect, or another doubt; inactive = no such curve, though single readings can be large or run the other way;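 note: potency is the fitted concentration of half-maximal effect; 0% = wells with enzyme and -100% = buffer wells without enzyme; nearly all actives have a fitted effect of over 50% in size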
# Target sequence (B2RXH2 1-337 limits assumed): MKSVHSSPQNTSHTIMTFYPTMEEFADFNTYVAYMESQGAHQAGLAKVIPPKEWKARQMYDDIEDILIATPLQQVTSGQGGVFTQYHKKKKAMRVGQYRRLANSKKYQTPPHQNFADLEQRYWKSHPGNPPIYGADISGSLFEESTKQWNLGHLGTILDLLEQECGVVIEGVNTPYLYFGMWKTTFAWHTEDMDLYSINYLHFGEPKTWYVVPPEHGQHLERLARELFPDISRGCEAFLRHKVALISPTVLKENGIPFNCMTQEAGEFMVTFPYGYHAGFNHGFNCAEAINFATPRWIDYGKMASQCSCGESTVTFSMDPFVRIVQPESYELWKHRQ
# HTT cytoprotect – Huntington cell model cytoprotection by ATP luminescence; PC12 HTT-Q103 induced, cytoprotection, ATP luminescence, 40 h; Potency, µM (titrated, usually from 56.4 µM), inactives show cytoprotection (ATP increase), actives largely listed as activators; 230,000 tested, 0.14% active; AID 1471; note: potency is the fitted concentration of half-maximal effect; % of control where 0% means no effect; nearly all actives have a fitted effect of over 45% in size
#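 Cells were plated at 1500 per well in phenol red-free DMEM with 5% equine and 5% calf serum. Tebufenozide (100 nM final) and compounds were added, then ATPlite reagent, and luminescence was read.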
# RGS12 GoLoco inh – RGS12 GoLoco-Gai1 interaction inhibition. Potency, µM (highest dose often 61.6 µM), for inactives: at the top dose activity, negative = inhibition, most hits filed as inhibitors. Gai1:RGS12 GoLoco peptide FP, rhodamine, 10 min. 230,000 tested, 0.44% active. AID 880; active = well fitted inhibition curve with a large enough effect, not every such curve was filed as active; inactive = no such curve, though single readings can be large or run the other way; note: potency is the fitted concentration of half-maximal effect; % is set by controls: 0 for no effect and ±100 for the full control effect; nearly all actives have a fitted effect of over 30% in size
# HTT aggregate – inhibitors of mutant huntingtin aggregate formation in PC12 cells. 220,000 tested, 1.1% active. Potency, µM (top dose mostly 46.1 µM), for the others: top-dose activity change, negative = inhibition, most hits filed as inhibitors. PC12 HttQ103-GFP aggregates, Acumen cytometry, 40 h. AID 1688; note: potency is the fitted concentration of half-maximal effect; % is set by controls: 0 for no effect and ±100 for the full control effect; nearly all actives have a fitted effect of over 60% in size
#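 Multiplexed with ATP-based cell death, this channel scores GFP aggregates in PC12 cells expressing inducible HTTex1-Q103-GFP. Induction used 100 nM tebufenozide; compounds were tested in concentration series.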
# Coupling enz – coupling enzyme interference in Giardia aldolase counter-screen; coupling enzyme system counterscreen, AmpLite Red fluorescence; activity change, negative = inhibition, % at 58.2 µM, hits read low; 290,000 tested, 0.67% active; AID 2472; in the data active = activity change below about -30%; note: % is set by controls: 0 for no effect and ±100 for the full control effect
#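 Activity here indicates interference with the coupling reaction, not aldolase inhibition. Compounds at 57.5 uM final met coupling enzymes for 10 min at RT; substrate and AmpLite Red detection followed, with a 525/598 nm fluorescence read after 20 min.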
# Active calls of the source: *; ? = inconclusive; · = not tested or not shown; ! = not active in a repeat; [ ] = another dose, or the depositor's remark. Compounds with a hit are over-represented: about 2.3% of the library has one in this group of screens. Unless noted, calls come from the whole dose curve; as a rule, active = well fitted curve in the direction sought with a large enough effect; inconclusive = small, poorly fitted or top-dose-only effect, or another doubt; inactive = no such curve, though single readings can be large; an effect the other way counts as inactive or inconclusive.
SMILES,VDR inh,JMJD2E inh,HTT cytoprotect,RGS12 GoLoco inh,HTT aggregate,Coupling enz
O=C(CCC1CCCCC1)NCCN1C2=NC[C@H](Cc3ccccc3)N2C[C@H]1Cc1ccc(O)cc1,3.8%,4.6%,-2.8%[10 µM],-7.4%,-1.2%[9.22 µM],-3.5
CCOC(=O)c1sc2nc(NC(=O)C3CC3)sc2c1C,-5.3%,?,-10.4%,-6.0%,8.6%,0.5
O=C(Nc1ccc2ccccc2c1)C(=O)C1C(=O)Nc2ccccc21 (stereo unspecified),·,8.91µM*,2.7%[10 µM],8.8%,15.1%[9.22 µM],1.3
CN(CC(=O)Nc1ccc(Cl)cc1)S(=O)(=O)c1ccc2c(c1)n(C)c(=O)c(=O)n2C,9.2%,·,·,·,·,·
CCOc1ccc(/C=C/C(=O)c2cccs2)cc1,22.4µM*,?,15.9%[1.9 µM],-1.4%,·,0.5
CCOC(=O)c1c(CN(C)C)n(C)c2c(O)c(N=NC(N)=O)c3ccc(Br)cc3c12,?,·,·,·,·,-30.6*
CCS(=O)(=O)N1CC(=O)N(c2cccc(Cl)c2C)C(C)(C(=O)NC2CCCCC2)C1 (stereo unspecified),15.0%,·,·,·,·,·
COc1ccc(-c2cc(C(=O)Nc3sc4c(c3C#N)CCCC4)c3ccccc3n2)cc1,-12.8%,?,-3.2%[10 µM],9.5%,-11.8%,2.2
CCCN(Cc1cc2ccc(C)cc2[nH]c1=O)C(=O)c1ccccn1,22.2%,?,6.9%[0.074 µM],3.4%,-6.3%,-31.6*
Cc1onc(-c2ccccc2)c1C(=O)NN1CCOCC1,-14.2%,·,·,·,·,·
N#CC1=C(S)N(c2ccccc2)C(c2ccc(-c3cccc(Cl)c3)o2)NC1=O (stereo unspecified),?,-21.7%,-1.1%[10 µM],15.1%,?,4.9
Cc1ccc(/C=C2\C(=O)ON=C2c2ccccc2)o1,?,7.7%,7.6%[10 µM],-12.6%,3.3%[9.22 µM],-1.4
c1cnc2ccc3ncccc3c2c1,-14.4%,17.8µM*,29.9%[10 µM],-1.8%,-9.3%[9.22 µM],-9.5
CC1=C(/C=C/C(C)=C/C=C/C(C)=C/CO)C(C)(C)CCC1,?,-19.2%,10µM*!,-5.8%,-5.0%,1.3
Cc1ccsc1-c1nc(CSCC(=O)N2CCN(c3ccccc3)CC2)c(C)o1,-6.8%,?,9.7%,71.5%,12.6µM*,4.9
COc1ccc(/C=C/C(=O)c2cc3c(cc2N)OCO3)cc1,7.2%,22.4µM*,-57.3%,2.2%,-16.3%,-0.9
C[N+](C)(C)CCCCCC(=O)/C=N/O,15.3%,-22.1%,14.8%[10 µM],2.51µM*,9.4%,0.2
COc1ccc(/C=C/C(=O)NC(=S)NNC(=O)c2cnccn2)cc1,1.6%,7.94µM*,-40.2%[10 µM],-0.3%,-31.7%[9.22 µM],2.6
C/C(CCC1CC(C)OC1=O)=N/Nc1nc(-c2ccccc2)cs1 (stereo unspecified),44.7µM*,-19.2%,-23.5%[10 µM],-6.3%,?,1.2
CCc1cc(-c2n[nH]c(C)c2-c2ccccc2Cl)c(O)cc1OC,18.9%,·,·,·,·,-34.9*
Cc1occc1C(=O)Nc1ccc(S(=O)(=O)N2CCCC2)cc1,9.9%,-2.9%,-20.9%[0.074 µM],-22.4%,3.98µM*,3.0
CC1CCC(NC(=O)CN2C(=O)c3cccnc3Oc3ccc(Cl)cc32)CC1 (stereo unspecified),-0.8%,·,·,·,·,·
C=C(C(=O)c1ccccc1)C(C)C(=C)C(=O)c1ccccc1,79.4µM*,10.9%,37.4%[1.9 µM],0.5%,33.0%[1.84 µM],9.4
CC(=O)Nc1cccc(C(=O)/C=C/c2ccc(/C=C/C(=O)c3cccc(NC(C)=O)c3)cc2)c1,·,9.1%,19.7%[10 µM],2.3%,20.9%,3.1
CSc1nc(O)c(C(c2ccc(OC(C)C)cc2)c2c(O)nc(SC)[nH]c2=O)c(=O)[nH]1,22.4µM*,·,·,·,·,·
SMILES,VDR inh,JMJD2E inh,HTT cytoprotect,RGS12 GoLoco inh,HTT aggregate,Coupling enz
Cc1ccccc1CNC(=O)c1ccccc1C,-2.3%,1.9%,-1.0%[10 µM],5.5%,-5.0%,1.5
CC(C)(C)OC(=O)N1CCC(c2c(C(=O)NCCN3CCC(Cc4ccccc4)CC3)cnn2-c2cccc(Cl)c2)CC1,17.6%,·,·,·,·,·
COc1ccc(CCNc2ncnc3c2oc2ccccc23)cc1OC,0.4%,-5.6%,-43.9%,10.3%,2µM*,-8.8
Cc1ccc(C(=O)CNc2cc(C)ccc2C)cc1,?,·,·,·,·,0.4
C/C(CCc1ccc2c(c1)OCO2)=N\NC(=O)c1ccccc1,9.6%,19.5%,3.3%[10 µM],-1.0%,11.7%,0.4
Cc1oc(/C=N/NC(=O)CC2(C)OCCO2)cc1Br,-15.9%,-1.0%,20.7%[10 µM],8.0%,28.2%,1.5
CCCc1nc2c(=O)n(C)c(=O)nc-2n(C)n1,-11.5%,?,-172.2%,-3.5%,6.31µM*,-74.1*
Cc1oc(-c2ccc(C(=O)Nc3ccc(F)cc3)cc2)nc1COc1ccccc1,20.2%,·,·,·,·,·
COC(=O)[C@@]1(Cc2ccc(F)cc2)[C@H]2c3cc(C(=O)N4CCCC4)n(Cc4ccc(C(F)(F)F)nc4)c3C[C@H]2CN1C(=O)c1ccccc1,-0.3%,-6.8%,10µM*,14.0%,-11.3%,-4.7
C[C@H](C(=O)c1ccccc1)[C@@H](c1ccccc1)N1CCOCC1,·,·,-1.6%[10 µM],·,·,·
CC1(C)OC(=O)C(=Cc2ccc(-c3ccc(S(N)(=O)=O)cc3)o2)C(=O)O1,79.4µM*,?,20.1%[10 µM],-2.8%,16.4%,1.7
CCOc1ccc(C(=O)CCN2CCCCC2)cc1,?,2.8%,15.6%,-32.6%,-1.1%,0.3
COc1cccc(Cn2c(=O)c(-c3cc(F)cc(F)c3)nc3cnc(N(C)C)nc32)c1,-4.7%,·,1.9%,19.0%,·,-1.1
CCOC(=O)/C(C#N)=C1\CC2CCC1(C)C2(C)C (stereo unspecified),79.4µM*,-23.3%,-26.8%,-4.4%,-1.8%,6.3
O=C(c1ccccc1)C1C(=O)c2ccccc2C1=O,-3.2%,-8.7%,-22.1%,0.3%,?,2.2
CC(C)C(=O)Nc1ccc(N2CCN(c3ccc(F)cc3)CC2)cc1,-6.4%,3.5%,17.9%[10 µM],3.0%,9.5%,5.8
Cc1ccc(Cl)cc1NC(=O)CC(O)(C(F)(F)F)C(F)(F)F,-5.5%,9.9%,-20.7%,6.8%,15.8µM*,-1.0
COC(=O)c1ccccc1NC(=O)C1COc2ccccc2O1 (stereo unspecified),-3.2%,?,2.8%,0.6%,?,5.3
Cc1cccc(NC(=S)NNC(=O)c2ccccc2Br)c1,-12.8%,8.4%,·,6.7%,-5.4%,3.7
